Compound activity (PubChem)
BAZ2B inh = BAZ2B (human) inhibition | Q9UIF8 | AlphaScreen BAZ2B-H3K14Ac peptide displacement | Potency, µM (series often up to 114 µM), without a hit: at the highest dose activity change, negative = inhibition, actives largely listed as inhibitors | 360,000 compounds, 4.4% hits; note: % is set by controls: 0 for no effect and ±100 for the full control effect; nearly all actives have a fitted effect of over 60% in size
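Multi-concentration screen (max 110 uM) measuring displacement of acetylated histone H3 peptide from BAZ2B by AlphaScreen, using 50 nM protein, 50 nM peptide and 10 ug/mL streptavidin donor plus Ni-chelate acceptor beads.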
L3MBTL1 block = blocks human L3MBTL1. AlphaScreen L3MBTL1–H3K9me1 peptide binding. AID 485360. 230,000 compounds, 0.66% hits. Potency, µM (top dose mostly 57.1 µM), inactives show at the top dose activity, negative = inhibition, actives largely listed as inhibitors; note: % is set by controls: 0 for no effect and ±100 for the full control effect; nearly all actives have a fitted effect of over 60% in size
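First, the protein-peptide complex forms for 30 min at room temperature (L3MBTL1 50 nM, biotinylated H3K9me1 peptide 75 nM). Next, compounds are pin-transferred and incubated 30 min. Finally, AlphaScreen beads are added and read after 30 min.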
G9a block = inhibitors of human histone lysine methyltransferase G9a; 350,000 compounds, 8.8% hits; G9a H3K9 monomethylation, AlphaScreen, 2 h; AID 504332; Potency, µM (series often up to 102 µM), without a hit: at the top dose activity, negative = inhibition, usual class: inhibitors; note: % is set by controls: 0 for no effect and ±100 for the full control effect; nearly all actives have a fitted effect of over 75% in size
Target sequence (Q96KQ7 913-1193 limits assumed): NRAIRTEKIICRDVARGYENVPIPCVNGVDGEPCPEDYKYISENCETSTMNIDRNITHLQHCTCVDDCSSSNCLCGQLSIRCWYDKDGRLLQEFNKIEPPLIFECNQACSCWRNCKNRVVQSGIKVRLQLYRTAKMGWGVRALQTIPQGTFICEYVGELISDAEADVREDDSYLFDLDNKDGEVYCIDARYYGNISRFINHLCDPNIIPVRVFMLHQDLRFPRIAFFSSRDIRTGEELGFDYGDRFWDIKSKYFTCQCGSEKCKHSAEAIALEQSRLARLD
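Signal arises when biotinylated H3K9 peptide, once monomethylated, bridges streptavidin donor and antibody-captured acceptor beads. Enzyme at 20 nM was preincubated 15 min with test compounds; peptide 500 nM and SAM 20 uM then reacted for 2 h.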
HP1b binding inh = blocks HP1-beta chromodomain binding to methylated histone tails; AlphaScreen HP1-beta / biotin-H3K9me3 peptide binding; Potency, µM (doses to about 114 µM), for the others: at the top dose activity change, negative = inhibition, hits mostly inhibitors; AID 540317; 390,000 compounds, 0.56% hits; note: nearly all actives have a fitted effect of over 70% in size
Target sequence (P83916 whole entry, looked up): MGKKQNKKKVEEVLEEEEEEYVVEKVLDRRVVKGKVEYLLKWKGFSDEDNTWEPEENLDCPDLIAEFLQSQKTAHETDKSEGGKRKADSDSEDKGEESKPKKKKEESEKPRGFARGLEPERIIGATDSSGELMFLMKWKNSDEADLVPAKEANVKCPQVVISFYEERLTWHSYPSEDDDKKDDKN
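Compound inhibition of the preformed complex between 50 nM HP1-beta and 50 nM biotinylated H3K9me3 peptide was read by AlphaScreen. Buffer was PBS pH 7.4 with 0.01% Tween-20. Incubations ran 30 min at room temperature, with 10 ug/mL donor/acceptor beads.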
JMJD2A Tudor = JMJD2A Tudor domain (human) inhibition; 390,000 compounds, 4.4% hits; AlphaScreen JMJD2A-Tudor / H3K4me3 peptide binding; AID 504339; Potency, µM (top dose mostly 114 µM), without a hit: top-dose activity change, negative = inhibition, hits mostly inhibitors; note: % is set by controls: 0 for no effect and ±100 for the full control effect; nearly all actives have a fitted effect of over 50% in size
Numbers without * were called inactive; ! = not active in a repeat; [ ] = dose if it differs, or a comment. Rows were chosen to be rich in hits. Some 11% of all compounds tested hit in one or more screens of this group. Calls come from the whole dose curve; as a rule, active = well fitted inhibition curve with a large enough effect; inconclusive = small, poorly fitted or top-dose-only effect; inactive = no such curve, though single readings can be large or run the other way. Potency is the fitted concentration of half-maximal effect.

How did O=C(O)c1cccc(NC(=O)c2ccc3c(c2)C(=O)N(Cc2ccco2)C3=O)c1 do in these assays?
BAZ2B inh: inconclusive; L3MBTL1 block: -24%; HP1b binding inh: 25%; JMJD2A Tudor: -13%

How did Fc1cccc(F)c1/C=C/c1ccc2ccccc2n1 do in these assays?
BAZ2B inh: 77%; L3MBTL1 block: 49%; G9a block: inconclusive; HP1b binding inh: 202%; JMJD2A Tudor: 82%

How did CC(=O)c1c(C)[nH]c(C(=O)OCC(=O)Nc2cc(S(=O)(=O)N3CCCC3)ccc2Cl)c1C do in these assays?
BAZ2B inh: -5%; L3MBTL1 block: 2%; G9a block: 18%[59 µM]; HP1b binding inh: 19%; JMJD2A Tudor: -7%

Results for CCc1cccc(N(C(=O)c2csnn2)C(C(=O)NC(C)(C)C)c2ccncc2)c1 (stereo unspecified) ?
BAZ2B inh: inconclusive; L3MBTL1 block: -10%; G9a block: 33%; HP1b binding inh: -5%; JMJD2A Tudor: 56µM*

Results for CC(=O)c1ccccc1OCC(O)CN1CCN(CCN2C(=O)c3cccc4cccc(c34)C2=O)CC1 (stereo unspecified) ?
BAZ2B inh: -29%; L3MBTL1 block: -8%; G9a block: 23%[12.7 µM]; HP1b binding inh: 17%; JMJD2A Tudor: -27%

What do the screens show for `C[n+]1ccc(/C=C/c2ccc(Br)cc2)cc1`?
BAZ2B inh: 56µM*; L3MBTL1 block: 2%; G9a block: inconclusive; HP1b binding inh: 14%; JMJD2A Tudor: -3%

Results for CCOc1ccc(NC(=O)c2cc3ccccc3cc2O)cc1 ?
BAZ2B inh: 56µM*; G9a block: -40%[12.7 µM]; HP1b binding inh: -8%; JMJD2A Tudor: 79µM*

What do the screens show for `O=C(c1ccco1)N(Cc1cccc([N+](=O)[O-])c1)c1ccc(Br)cc1`?
BAZ2B inh: 50µM*; L3MBTL1 block: -17%; HP1b binding inh: -2%; JMJD2A Tudor: inconclusive

Results for O=C(Nc1ccc2c(c1)C(=O)c1ccccc1-2)c1ccccc1 ?
HP1b binding inh: 16%; JMJD2A Tudor: -10%

How did Cc1ccc(-c2cc(C(=O)N/N=C/c3ccc([N+](=O)[O-])o3)c3ccccc3n2)o1 do in these assays?
BAZ2B inh: -37%; G9a block: 45µM*; HP1b binding inh: 10%; JMJD2A Tudor: -35%

What do the screens show for `CC(C)NC(=O)CCCc1ccccc1`?
BAZ2B inh: 7%; L3MBTL1 block: 3%; G9a block: -3%; HP1b binding inh: 20%; JMJD2A Tudor: -2%

How did COc1ccc(N2CCN(C(=O)Cc3noc4ccc(C)cc34)CC2)cc1 do in these assays?
BAZ2B inh: inconclusive; G9a block: -5%[59 µM]; HP1b binding inh: 14%; JMJD2A Tudor: -12%

What do the screens show for `CCN(CC)CCNC(=O)c1c(O)c2c([nH]c1=O)CCCC2`?
BAZ2B inh: -6%; L3MBTL1 block: -3%; G9a block: 79µM*; HP1b binding inh: 22%; JMJD2A Tudor: -19%

How did COc1ccc(-n2c(-c3ccc(Cl)cc3Cl)n[nH]c2=S)c(OC)c1 do in these assays?
BAZ2B inh: -31%; L3MBTL1 block: -8%; HP1b binding inh: 4%; JMJD2A Tudor: 13µM*

What do the screens show for `COC(=O)c1ccccc1NC(=O)CCCn1c(C)c2cnn(-c3ccccc3)c(=O)c2c1C`?
BAZ2B inh: -6%; G9a block: -1%[59 µM]; HP1b binding inh: 33%; JMJD2A Tudor: -9%

What do the screens show for `O=C(Nc1nnc(C(F)(F)F)s1)c1ccc(Br)s1`?
BAZ2B inh: -13%; L3MBTL1 block: 5%; G9a block: 50µM*; HP1b binding inh: 7%; JMJD2A Tudor: -36%

Results for Cc1ccc(NC(=O)CSc2nc3ccccc3n2CC(=O)N2CCC(C)CC2)cc1C ?
BAZ2B inh: -14%; G9a block: 3%[59 µM]; HP1b binding inh: 34%; JMJD2A Tudor: -26%

Results for COc1ccc(C(C)NS(=O)(=O)Cc2ccccc2)cc1 (stereo unspecified) ?
BAZ2B inh: -9%; L3MBTL1 block: 4%; G9a block: 50µM*; HP1b binding inh: 20%; JMJD2A Tudor: -13%

Results for CCOc1ccc(-c2cn(-c3cccc(SC)c3)c(=O)[nH]2)cc1 ?
BAZ2B inh: -7%; L3MBTL1 block: 0%; G9a block: 28µM*; HP1b binding inh: 33%; JMJD2A Tudor: -8%

How did NS(=O)(=O)c1ccc(CCNC(=O)CNCCc2ccccc2)cc1 do in these assays?
BAZ2B inh: 50µM*; G9a block: 50µM*; HP1b binding inh: inconclusive; JMJD2A Tudor: 25µM*

How did COc1ccc(-n2c(=O)c3sc4ccccc4c3n(C)c2=O)cc1 do in these assays?
BAZ2B inh: -2%; G9a block: inconclusive; HP1b binding inh: 29%; JMJD2A Tudor: -15%

How did CN(C)c1ccc(C(=O)c2ccc(O)cc2O)cc1 do in these assays?
BAZ2B inh: inconclusive; L3MBTL1 block: -7%; G9a block: -25%[59 µM]; HP1b binding inh: -7%; JMJD2A Tudor: -25%[57.1 µM]

What do the screens show for `Nc1c(C(=O)N/N=C/c2ccc(F)cc2)oc2nc(-c3ccccc3)cc(-c3ccco3)c12`?
BAZ2B inh: -22%; L3MBTL1 block: -18%; G9a block: 28µM*; HP1b binding inh: 13%; JMJD2A Tudor: -32%

Results for Brc1ccc2nc(-c3cccs3)c(NCC3CCCO3)n2c1 (stereo unspecified) ?
BAZ2B inh: 50µM*; L3MBTL1 block: -25%; HP1b binding inh: 18%; JMJD2A Tudor: -24%

What do the screens show for `COc1ccc(NC(=S)c2ccc(N(C)C)cc2)cc1`?
BAZ2B inh: -26%; L3MBTL1 block: -15%; G9a block: 25µM*; HP1b binding inh: inconclusive; JMJD2A Tudor: -11%

What do the screens show for `CCN(CC)c1nc2c(S(=O)(=O)c3ccccc3)nnn2c2ccc(Cl)cc12`?
BAZ2B inh: 6%; G9a block: 0%[59 µM]; HP1b binding inh: 13%; JMJD2A Tudor: -8%

Results for COc1cccc(CNC(=O)c2cc3n(n2)CCCN(Cc2ccc(C)cc2)C3=O)c1OC ?
BAZ2B inh: -6%; G9a block: 10%[12.7 µM]; HP1b binding inh: 24%; JMJD2A Tudor: -1%

What do the screens show for `COC(=O)C(NNc1ccccc1)(NC(=O)c1ccc(F)cc1)C(F)(F)F` (stereo unspecified)?
BAZ2B inh: -8%; L3MBTL1 block: -3%; G9a block: 35µM*; HP1b binding inh: 8%; JMJD2A Tudor: -21%

How did OC(CC#CCN1CCCC1)(c1ccccc1)c1ccccc1 do in these assays?
BAZ2B inh: -24%; L3MBTL1 block: -3%; G9a block: 28µM*; HP1b binding inh: 26%; JMJD2A Tudor: -30%
